Values joined by “and” are separate entries in the source; they are usually repeats but may differ in a detail not shown here. Equal values may be shown once. Among all 5,500 compounds or so, about 2,000 (36%) were called active. Roughly 18% stayed inconclusive and do not appear here. Rule as the data show it: active = normalized growth mostly below about 0.91 (no sharp cut-off); inconclusive = no clear call, values can overlap the other calls; inactive = mostly above about 0.92. This is one part of the list.
Assay: chemical genetic growth profiling, strain panel (AID 1159580);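 also: tested at 20 µM; growth read once vehicle control cultures reached saturation at 30 °C; 1 = growth at the plate median or of vehicle wells; lower values mean less growth of the strain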
Conditions: S. cerevisiae deletion strains, growth OD

Q: What does the source list for `CC(C)c1ccc2c(c1)CCC1[C@](C)(CN)CCC[C@]21C` (stereo partly specified)?
A: normalized growth (locus YAL013W, strain DEP1, stronger effect = lower value): 0.598 (active); normalized growth (locus YAL021C, strain ccr4, stronger effect = lower value): 0.819 (active); normalized growth (locus YAL026C, strain drs2, stronger effect = lower value): 0.0819 (active); normalized growth (locus YAL030W, strain snc1, stronger effect = lower value): 1.01 (inactive); normalized growth (locus YBL061C, strain skt5, stronger effect = lower value): 1.01 (inactive); normalized growth (locus YBR009C, strain hhf1, stronger effect = lower value): 0.927 (inactive); normalized growth (locus YBR021W, strain FUR4, stronger effect = lower value): 0.392 (active); normalized growth (locus YBR023C, strain chs3, stronger effect = lower value): 0.947 (inactive); normalized growth (locus YBR171W, strain sec66, stronger effect = lower value): 1.02 (inactive); normalized growth (locus YBR229C, strain ROT2, stronger effect = lower value): 0.925 (inactive); normalized growth (locus YBR231C, strain swc5, stronger effect = lower value): 0.974 (inactive); normalized growth (locus YBR279W, strain paf1, stronger effect = lower value): 0.976 (inactive); normalized growth (locus YCL011C, strain gbp2, stronger effect = lower value): 0.942 (inactive); normalized growth (locus YCL016C, strain dcc1, stronger effect = lower value): 0.952 (inactive); normalized growth (locus YCL029C, strain bik1, stronger effect = lower value): 0.652 (active); normalized growth (locus YCL061C, strain MRC1, stronger effect = lower value): 0.983 (inactive); normalized growth (locus YCL069W, strain vba3, stronger effect = lower value): 1 (inactive); normalized growth (locus YCR088W, strain abp1, stronger effect = lower value): 1.01 (inactive); normalized growth (locus YDL005C, strain med2, stronger effect = lower value): 1.03 (inactive); normalized growth (locus YDL035C, strain GPR1, stronger effect = lower value): 0.253 (active); normalized growth (locus YDL040C, strain nat1, stronger effect = lower value): 1.01 (inactive); normalized growth (locus YDL074C, strain BRE1, stronger effect = lower value): 0.45 (active); normalized growth (locus YDL101C, strain DUN1, stronger effect = lower value): 0.199 (active); normalized growth (locus YDL134C, strain PPH21, stronger effect = lower value): 0.486 (active); normalized growth (locus YDL185W, strain tfp1, stronger effect = lower value): 0.88 (active); normalized growth (locus YDL192W, strain arf1, stronger effect = lower value): 0.0814 (active); normalized growth (locus YDR001C, strain nth1, stronger effect = lower value): 1.02 (inactive); normalized growth (locus YDR069C, strain doa4, stronger effect = lower value): 0.839 (active); normalized growth (locus YDR101C, strain arx1, stronger effect = lower value): 0.13 (active); normalized growth (locus YDR137W, strain rgp1, stronger effect = lower value): 1.03 (inactive); normalized growth (locus YDR150W, strain NUM1, stronger effect = lower value): 0.786 (active); normalized growth (locus YDR159W, strain sac3, stronger effect = lower value): 1.02 (inactive); normalized growth (locus YDR162C, strain NBP2, stronger effect = lower value): 0.0633 (active); normalized growth (locus YDR195W, strain ref2): 1.1 (inactive); normalized growth (locus YDR297W, strain sur2, stronger effect = lower value): 0.992 (inactive); normalized growth (locus YDR318W, strain mcm21, stronger effect = lower value): 0.457 (active); normalized growth (locus YDR334W, strain swr1, stronger effect = lower value): 1.01 (inactive); normalized growth (locus YDR335W, strain msn5, stronger effect = lower value): 0.969 (inactive); normalized growth (locus YDR388W, stronger effect = lower value): 0.284 (active); normalized growth (locus YDR392W, strain spt3, stronger effect = lower value): 0.5 (active); normalized growth (locus YDR502C, strain sam2, stronger effect = lower value): 0.0848 (active); normalized growth (locus YEL003W, strain gim4, stronger effect = lower value): 0.927 (inactive); normalized growth (locus YEL037C, strain rad23, stronger effect = lower value): 1.01 (inactive); normalized growth (locus YEL061C, strain CIN8 (second series), stronger effect = lower value): 1.01 (inactive); normalized growth (locus YEL061C, strain CIN8, stronger effect = lower value): 0.65 (active); normalized growth (locus YER015W, strain faa2, stronger effect = lower value): 0.951 (inactive); normalized growth (locus YER016W, strain bim1, stronger effect = lower value): 1.02 (inactive); normalized growth (locus YER110C, stronger effect = lower value): 0.684 (active); normalized growth (locus YER111C, strain swi4, stronger effect = lower value): 1.03 (inactive); normalized growth (locus YER155C, strain BEM2 (second series), stronger effect = lower value): 0.367 (active); normalized growth (locus YER167W, strain BCK2, stronger effect = lower value): 0.661 (active); normalized growth (locus YFR010W, strain ubp6, stronger effect = lower value): 0.811 (active); normalized growth (locus YGL078C, strain dbp3, stronger effect = lower value): 0.906 (active); normalized growth (locus YGL086W, strain mad1, stronger effect = lower value): 0.167 (active); normalized growth (locus YGL167C, strain pmr1, stronger effect = lower value): 1.01 (inactive); normalized growth (locus YGL173C, strain kem1, stronger effect = lower value): 0.971 (inactive); normalized growth (locus YGL227W, strain vid30, stronger effect = lower value): 1.02 (inactive); normalized growth (locus YGL240W, strain doc1, stronger effect = lower value): 0.959 (inactive); normalized growth (locus YGL248W, strain PDE1, stronger effect = lower value): 0.368 (active); normalized growth (locus YGL253W, strain hxk2, stronger effect = lower value): 0.973 (inactive); normalized growth (locus YGR078C, strain PAC10, stronger effect = lower value): 0.334 (active); normalized growth (locus YGR135W, strain pre9, stronger effect = lower value): 0.117 (active); normalized growth (locus YGR229C, strain SMI1, stronger effect = lower value): 0.0707 (active); normalized growth (locus YGR252W, strain gcn5, stronger effect = lower value): 0.174 (active); normalized growth (locus YHR013C, strain ard1, stronger effect = lower value): 0.886 (inactive); normalized growth (locus YHR027C, strain rpn1, stronger effect = lower value): 1.02 (inactive); normalized growth (locus YHR030C, strain SLT2, stronger effect = lower value): 0.183 (active) and 0.967 (inactive); normalized growth (locus YHR079C, strain IRE1 (second series), stronger effect = lower value): 0.646 (active); normalized growth (locus YHR079C, strain IRE1, stronger effect = lower value): 0.964 (inactive); normalized growth (locus YHR094C, strain hxt1, stronger effect = lower value): 0.949 (inactive); normalized growth (locus YHR129C, strain ARP1, stronger effect = lower value): 0.701 (active); normalized growth (locus YHR142W, strain chs7, stronger effect = lower value): 0.89 (inactive); normalized growth (locus YHR200W, strain rpn10, stronger effect = lower value): 0.162 (active); normalized growth (locus YIL066C, strain RNR3, stronger effect = lower value): 0.34 (active); normalized growth (locus YIL073C, strain SPO22, stronger effect = lower value): 0.147 (active); normalized growth (locus YIL125W, strain kgd1, stronger effect = lower value): 0.961 (inactive); normalized growth (locus YIR030C, strain dcg1, stronger effect = lower value): 0.19 (active); normalized growth (locus YJL092W, strain hpr5, stronger effect = lower value): 0.991 (inactive); normalized growth (locus YJL095W, strain BCK1 (second series), stronger effect = lower value): 0.995 (inactive); normalized growth (locus YJL095W, strain BCK1, stronger effect = lower value): 0.108 (active) and 0.995 (inactive); normalized growth (locus YJL115W, strain asf1, stronger effect = lower value): 1.01 (inactive); normalized growth (locus YJL129C, strain trk1, stronger effect = lower value): 0.954 (inactive); normalized growth (locus YJL134W, strain LCB3, stronger effect = lower value): 0.987 (inactive); normalized growth (locus YJL154C, strain vps35, stronger effect = lower value): 1.02 (inactive); normalized growth (locus YJL164C, strain tpk1, stronger effect = lower value): 0.931 (inactive); normalized growth (locus YJL166W, strain qcr8, stronger effect = lower value): 0.894 (active); normalized growth (locus YJL168C, strain set2, stronger effect = lower value): 0.714 (active); normalized growth (locus YJL187C, strain SWE1 (second series), stronger effect = lower value): 0.243 (active); normalized growth (locus YJR043C, strain POL32, stronger effect = lower value): 0.635 (active); normalized growth (locus YJR066W, strain TOR1, stronger effect = lower value): 0.919 (inactive); normalized growth (locus YJR075W, strain HOC1, stronger effect = lower value): 0.392 (active)

From PubChem BioAssay AID1159580 (chemical genetic matrix, 2015)
